According to PubChem BioAssay (NCI):
Compounds without any hit were thinned out: in the full panel of roughly 83,000, 20% have a hit.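 Values shown are percent growth following 48 h exposure of cells in 96-well plates to a single concentration of compound; below 10 was considered active.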 Values without a mark were called inactive. Active and inactive are the calls of the source.

Assays:
Assay in all cases: NCI-60 one-dose screen, 48 h (100 = growth as untreated, 0 = no growth, -100 = all killed)
Conditions in all cases: 10 µM unless noted
[1] = tested on: SR leukemia
[2] = tested on: RPMI-8226 leukemia
[3] = tested on: OVCAR-8 ovarian
[4] = tested on: OVCAR-5 ovarian
[5] = tested on: SK-OV-3 ovarian
[6] = tested on: IGROV1 ovarian
[7] = tested on: HS 578T breast
[8] = tested on: NCI/ADR-RES ovarian
[9] = tested on: OVCAR-3 ovarian
[10] = tested on: OVCAR-4 ovarian

Row | SMILES | growth [1] | growth [2] | growth [3] | growth [4] | growth [5] | growth [6] | growth [7] | growth [8] | growth [9] | growth [10]
1 | Cc1ccccc1NC1CC(=O)N(c2ccc(Cl)cc2Cl)C1=O (configuration not stated) | 102% | 102% | 103% | 107% | 108% | 101% | 99.6% | 99.9% |  | 
2 | O=C(CSc1nnc(-c2ccc(Cl)cc2)n1-c1ccccc1)Nc1ccc(F)cc1 | 76.4% | 89.5% | 74% | 97.4% | 83.8% | 95.1% | 61.4% | 77.9% | 87.7% | 
3 | CS(=O)(=O)c1nccc(-c2c(-c3ccc(F)c(OCc4ccccc4)c3)nc3sccn23)n1 | 16.6% | 43.3% | 99.6% | 100% | 117% | 101% | 91.3% |  |  | 
4 | O=C(COc1ccc(/C=C2\SC(=O)NC2=O)cc1)Nc1ccc(C(=O)/C=C/c2cc3ccccc3nc2Cl)cc1 | 31.3% | -25.8% (active) | 76.4% | 110% | 108% | 71.4% | 78.8% |  | 85.5% | 
5 | NS(=O)(=O)c1ccc(Nc2nc(N/N=C/c3ccc([N+](=O)[O-])cc3)nc(Nc3ccccc3)n2)cc1 | 15.6% | 43.3% | 33.2% | 82% | 67.8% | 52.1% | 53.5% | 93.3% |  | 
6 | Cc1ccc(Nc2ncnc3c2c(C)nn3-c2ccc([N+](=O)[O-])cc2)cc1 | 68.6% |  | 72.6% | 101% | 71.7% | 84.1% | 68.6% |  | 46.3% | 46%
7 | CS(=O)c1nccc(-c2c(-c3ccc(F)c(OCCc4ccc(F)cc4)c3)nc3sccn23)n1 (configuration not stated) | -8.59% (active) | 18% | 66.6% | 103% | 105% | -40.4% (active) | 88.7% | 105% |  | 
8 | N/C(=N\c1nc2c(Cl)cccc2s1)C(Cl)(Cl)Cl | 94.2% | 53.3% | 87.6% | 95.5% | 91.3% | 89.1% | 80.2% | 89% |  | 
9 | C#C[C@]1(O)CC[C@H]2[C@@H]3CC=C4c5sc(-c6ccc(OC)cc6)nc5CC[C@]4(C)[C@H]3CC[C@@]21C | 23.5% |  | 84.6% | 71.2% | 53.8% | 70.2% | 2.91% (active) |  | 83.2% | 97.9%
10 | C[C@H]1[C@H](C)CC[C@]2(COC(=O)c3cccnc3)CC[C@]3(C)C(=CC[C@@H]4[C@@]5(C)CCCNC(C)(C)[C@@H]5CC[C@]43C)[C@H]12 | -8.33% (active) |  | 86.2% | 90.9% | 92.5% | 65% | 78.8% |  | 68.4% | 70.5%
11 | O=C(/C=C1\C=CN(CCCCO)c2ccccc21)n1ccc2ccccc21 | 123% | 109% | 97.3% | 102% | 97.6% | 89.2% | 98.7% |  | 111% | 
12 | Cc1nn(-c2ccccc2)c2nc(CCl)[nH]c(=O)c12 | 39.8% |  | 102% | 112% | 122% | 97.4% | 120% | 105% | 90.9% | 110%
13 | O=C1NC(=O)/C(=C/c2ccc(OCc3cc4ccccc4nc3Cl)cc2)S1 | 91% | 78.7% | 99% | 114% | 109% | 108% | 111% | 100% | 104% | 
14 | COc1ccc(NS(=O)(=O)c2ccc(-c3cnc(C4CC4)o3)cc2)cc1Cl | 23.2% |  | 40.4% | 48.8% | 60% | 41.4% | 28.1% | 18.6% | 15.5% | 52.5%
15 | CCN1C(=O)N(CC)C2SC(N/N=C/c3ccccc3F)=NC21 (configuration not stated) | 18.7% | 20.3% | 3.86% (active) | 47.5% | 30.4% | 28.3% | 11.9% | 5.59% (active) |  | 
16 | CC(C)(C)n1nnnc1C(Nc1nccs1)c1cc2cccc3ccc4cccc1c4c32 (configuration not stated) | 84.5% | 94.9% | 97.6% | 59.7% | 109% | 85.5% | 88.3% | 103% |  | 
17 | CN(c1ccc(F)cc1)S(=O)(=O)c1ccc(-c2cnc(C3CC3)o2)cc1 | 20.1% |  | 38.8% | 49.5% | 72.1% | 27.5% | 37.4% | 9.11% (active) | 6.57% (active) | 70.4%
18 | Fc1ccccc1/C=C(/C1=NCCN1)n1cnc2ccccc21 | 91.7% | 96.9% | 99.6% | 94.8% | 93.1% | 95.6% | 93.3% | 104% |  | 
19 | COC1=C(c2ccccc2)C(=O)C(OC)=C(c2ccccc2)C1=O | 79.8% | 93.5% | 100% | 119% | 81.2% | 93.2% | 96.8% | 102% | 72.6% | 
20 | CN(C)C(=O)c1ccccc1-n1cnc2ccccc2c1=O | 103% |  | 103% | 104% | 107% | 99.9% | 108% | 102% | 110% | 106%
21 | NC(=S)N/N=C(/C=C/c1cn(-c2ccccc2)nc1-c1ccc(Cl)cc1)c1cc2ccccc2oc1=O | 39.7% |  | 31.3% | 67.3% | 85.2% | 36% | 69.2% | 25.4% | 14.8% | 39.4%
22 | C#C[C@]1(O)CC[C@H]2[C@@H]3CC=C4c5sc(Nc6cc(OC)ccc6OC)nc5CC[C@]4(C)[C@H]3CC[C@@]21C | 3.13% (active) |  | 40.1% | 56.7% | 5.82% (active) | 47.9% | -13.8% (active) | 55.6% | 59.2% | 64.3%
23 | CCCCOc1ccc(S(=O)(=O)N2CCN(c3nccc(N4CCOCC4)n3)CC2)cc1 | 46.3% |  | 49.5% | 56.2% | 12.8% | 9.51% (active) | 69.4% | 31.2% | 105% | 49.4%
24 | COC(=O)c1c(C(=O)OC)c2n(CC(=O)Nc3cccc4cccnc34)c3ccccc3n2c1C(=O)c1ccc(C)cc1 | 122% |  | 92.4% | 102% | 119% | 97.6% | 111% | 96% | 114% | 99.8%
25 | CCN1C(=O)N(CC)C2SC(N/N=C/C=C/c3ccccc3OC)=NC21 (configuration not stated) | 27.5% |  | 22.3% | 37.7% | 52.8% | 21.4% | 27.1% | 11.9% | -39.6% (active) | 68.6%
26 | CCOc1ccc2nc(NC(=O)Nc3ccccc3C)sc2c1 | 24.3% |  | 74.7% | 80.2% | 82.3% | 49.5% | 50.5% | 22.8% | 20.7% | 80.2%
27 | C#C[C@]1(O)CC[C@H]2[C@@H]3CC=C4c5sc(C6CCOCC6)nc5CC[C@]4(C)[C@H]3CC[C@@]21C | 58.6% |  | 83.8% | 88.6% | 104% | 90.8% | 66.9% | 80.6% | 94.2% | 89.7%
28 | CCCCCCNC(=O)Oc1ccc(/C(=C(/C)c2ccc(OC)cc2)c2ccc(OCCN3CCCC3)cc2)cc1 | 5.51% (active) |  | 86.6% | 81.5% | 97.9% | 65.7% | 83.7% | 77% | 89.8% | 84.8%
29 | O=C(COc1cccc2cccnc12)Nc1ccc(C(=O)/C=C/c2ccc(Cl)cc2)cc1 | 61.1% |  | 94.4% | 105% | 105% | 88.8% | 98.8% | 79.2% | 100% | 92%
